# Screens as filed in PubChem BioAssay.
# Shown are actives, neighbours in structure and some others; about 8.7% of the full set was active somewhere.
# AMA1 RON2 block: disrupts binding of P. falciparum AMA1 to RON2 | AlphaScreen AMA1-biotinylated RON2 peptide binding | Potency, µM (series often up to 58.2 µM), hits mostly inhibitors | 360,000 tested, 0.2% active | AID 720542; note: nearly all actives have a fitted effect of over 45% in size
#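 AMA1 (3D7) with his tag at 25 nM final met compounds first, then biotinylated RON2 peptide at 25 nM; detection used donor plus acceptor beads, 10 µg/mL apiece, read by AlphaScreen after 30 min at room temperature.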
# Vaccinia mCherry: vaccinia inhibition (mCherry reporter); Vaccinia virus mCherry reporter infection, fluorescence; Potency, µM (titrated, usually from 36.5 µM), most hits filed as inhibitors; 310,000 tested, 0.63% active; AID 720579; calls by dose curve; tested in A549 cells; note: nearly all actives have a fitted effect of over 35% in size
# Pf growth 96h: inhibits malaria parasite growth, 96 h. P. falciparum luciferase reporter growth, 96 h. Potency, µM (titrated, usually from 28.7 µM), most hits filed as inhibitors. 320,000 tested, 6.9% active. AID 504834
#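 Luminescence readout: decreased luciferase signal marks inhibited growth of reporter-expressing P. falciparum in infected red cells (2% hematocrit, 0.05% parasitemia final), exposed to compound two generations (96 h, 37 C, 5% CO2).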
# VACV Venus inh: vaccinia inhibition (Venus reporter) | 330,000 tested, 0.46% active | AID 720580 | Vaccinia virus Venus reporter expression, fluorescence | Potency, µM (series often up to 36.5 µM), hits mostly inhibitors; calls by dose curve; tested in A549 cells; note: nearly all actives have a fitted effect of over 30% in size
# Pf growth 48h: inhibits P. falciparum growth in the first generation, 48 h; P. falciparum luciferase growth in erythrocytes, 48 h; Potency, µM (highest dose often 28.7 µM), most hits filed as inhibitors; 310,000 tested, 5.9% active; AID 504832
#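 In quantitative HTS format, infected erythrocytes bearing luciferase-reporter parasites were treated for a single generation at 37 C. Luminescence after adding detection reagent served as the growth measure.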
# A number is an active result; – = inactive; ? = inconclusive; · = no result shown; [ ] = remark or other dose. Unless noted, calls come from the whole dose curve; as a rule, active = well fitted curve in the direction sought with a large enough effect; inconclusive = small, poorly fitted or top-dose-only effect, or another doubt; inactive = no such curve, though single readings can be large; an effect the other way counts as inactive or inconclusive.
SMILES,AMA1 RON2 block,Vaccinia mCherry,Pf growth 96h,VACV Venus inh,Pf growth 48h
CCCC1(C)Nc2ccccc2-c2nc3ccccc3n21 (centres undefined),–,?,2.08µM,–,?
COc1cc(/C=N/Nc2nc(Nc3ccccc3)nc(N3CCCCC3)n2)ccc1OCC(=O)O,–,–,?,–,–
COc1cc(/C=N/Nc2nc(Nc3ccccc3)nc(-n3nc(C)cc3C)n2)cc(OC)c1OC,–,?,–,?,3.29µM
CC(C)(C)c1nn(-c2ccccc2)c2[nH]c(=O)c(CNCc3ccc4c(c3)OCO4)cc12,–,?,0.329µM,–,·
CCOc1ccc(S(=O)(=O)N2CCCCC2)cc1NC(=O)c1cccnc1OCC,–,·,·,·,·
CC1CCCCN1Cc1c(O)ccc2c(=O)c(-c3ccc(Cl)cc3Cl)coc12 (centres undefined),–,·,–,·,?
Cc1ccc(-c2nnc(SCC(=O)Nc3ccc4c(c3)OCCO4)n2N)cc1,–,·,10.4µM,–,–
CC(=O)Nc1ccc(NC(=O)CCCN2C(=O)C(c3ccccc3)Oc3cccnc32)cc1 (centres undefined),–,–,·,–,·
CC(=O)C1=C(O)C(=O)N(c2ccc(Br)cn2)C1c1ccc(Br)cc1 (centres undefined),–,·,–,·,–
COc1ccc(O)c(/C=N/Nc2nc(Nc3ccccc3)nc(-n3nc(C)cc3C)n2)c1,–,·,2.08µM,10µM,1.85µM
COc1cc(/C=N/Nc2nc(Nc3ccc(C)cc3)nc(-n3nc(C)cc3C)n2)cc(OC)c1OC,–,·,1.85µM,·,·
CCOC(=O)CCn1nnc(N)n1,–,–,10.4µM,–,–
COc1cccc(C(=O)Nc2ccccc2OCc2cc(=O)n3cc(C)ccc3n2)c1,·,–,·,–,·
Nc1ccc(/C=C/c2nccc3ccccc23)cc1,·,–,·,–,·
COc1ccc(CCNC(=O)c2nonc2N)cc1OC,–,·,4.1µM,·,–
COc1ccccc1NS(=O)(=O)c1cc(NC(=O)c2cccs2)ccc1N1CCOCC1,–,–,?,–,9.3µM
Cc1ccc(NS(=O)(=O)c2cc3c4c(cccc4c2)C(=O)NC3=O)cc1C,–,13µM,?,10µM,–
COCc1cc(=O)n2[nH]c(-c3ccsc3-n3c(C)ccc3C)cc2n1,–,–,–,–,·
CC(=O)OCOC(=O)CN(CC(=O)OCOC(C)=O)c1ccccc1OCCOc1ccccc1N(CC(=O)OCOC(C)=O)CC(=O)OCOC(C)=O,·,–,·,–,·
COc1ccc(Nc2ccc(S(=O)(=O)N3CCCCCC3)cc2[N+](=O)[O-])cc1,?,–,?,–,–
CC(=O)Nc1ccc(NC(=O)c2cccc(S(=O)(=O)N(C)C3CCCCC3)c2)cc1,–,·,?,·,7.4µM
COc1cc(OC)cc(OCC(O)Cn2cnc3cc(C)c(C)cc32)c1 (centres undefined),–,–,10µM,–,·
CCc1ccc(NC(=O)CSc2nnc(Cc3cccn3C)n2-c2ccc(OC)cc2)cc1,–,·,8.28µM,·,?
Cn1c(=O)oc2cc(S(=O)(=O)N3CCc4ccccc43)ccc21,–,?,–,–,?
OCCN(Cc1cccnc1)Cc1ccccn1,14µM,–,·,–,·
SMILES,AMA1 RON2 block,Vaccinia mCherry,Pf growth 96h,VACV Venus inh,Pf growth 48h
S=C1NC[C@H](c2ccccc2)N1CCCCC1CCCCC1,–,?,6.6µM,–,12µM
O=c1c(-c2ccc(Cl)cc2)coc2c(CN3CCOCC3)c(O)ccc12,–,–,10.4µM,–,8.28µM
COc1ccc(-c2coc3c(CN4CCOCC4)c(O)ccc3c2=O)cc1,–,·,?,·,?
c1ccc(CN2C3=NCCCN3c3ccccc32)cc1,–,·,–,–,8.28µM
Cc1cccc2c(N3CCCC3)nc(CNS(=O)(=O)c3ccccc3Cl)nc12,·,–,·,–,·
COc1cccc(NC(=O)Cn2c(=O)n(Cc3ccc(F)cc3)c(=O)c3sc4ccccc4c32)c1,·,–,·,–,·
Cc1ccccc1CNC(=O)C1CCCN(c2nnc(-n3c(C)ccc3C)s2)C1 (centres undefined),·,–,·,–,·
O=C(c1ccc([N+](=O)[O-])s1)N1CCN(c2cccc(Cl)c2)CC1,?,–,11.7µM,?,?
O=C(COC(=O)c1ccccc1Oc1ccccc1)Nc1ccc(Br)cc1,·,–,·,–,·
Cc1c(C(=O)NCc2ccc3c(c2)OCO3)oc2ccc(S(=O)(=O)N3CCC(C)CC3)cc12,–,·,–,·,9.3µM
CCSc1ncc(Cl)c(C(=O)Nc2sc3c(c2C(=O)NCCOC)CCCC3)n1,·,–,·,–,·
Cc1ccn2c(=O)nc(SCC(=O)N3N=C(c4cccs4)CC3c3ccc(F)cc3)nc2c1 (centres undefined),–,–,4.7µM,–,?
COc1cc(OC)cc(C(=O)N[C@H](C(=O)Nc2nc(-c3ccc(F)c(F)c3)cs2)C(C)C)c1,–,–,–[5.75 µM],–,13µM
CCOc1ccc(NC(=O)Nc2c[nH]c(=O)[nH]c2=O)cc1,·,–,·,–,·
O=C(c1cc([N+](=O)[O-])ccc1Cl)N1CCN(c2ccccc2)CC1,–,–,–,–,–
Cn1c(C(=O)NCCCN2CCCCCC2)cc2c(=O)n(C)c3ccccc3c21,–,·,?,·,3.3µM
CCc1nn(CC(=O)NCCc2ccc(OC)c(OC)c2)c(=O)c2cc3occc3n12,·,–,·,–,·
CCN1CCCc2cc(CN(CCN3CCOCC3)C(=S)Nc3ccc(C)cc3)ccc21,–,–,–,–,?
COc1ccc(C2c3cc(OC)c(OC)cc3CC(=O)N2c2ccc(C)c(F)c2)cc1 (centres undefined),·,–,·,–,·
CC(C)(C)NC(=O)Cn1c(=O)oc2cc(S(=O)(=O)N3CCc4ccccc43)ccc21,–,–,1.5µM,–,·
C=CCNS(=O)(=O)c1ccc(OCC(=O)OCC)cc1,–,–,2.3µM,–,–
CN1CCc2c(OCC(=O)N3N=C(c4cccs4)CC3c3ccc(F)cc3)cccc2C1=O (centres undefined),–,–,?,–,?
COC(=O)c1ccccc1NC(=O)CCCn1nc(C)c2c(C)n(-c3ccccc3)nc2c1=O,–,–,14.7µM,–,?
Cc1ccc2oc(C(=O)NCc3ccc4c(c3)OCO4)c(C)c2c1,–,·,–,–,–
O=C(Nc1cccc(-c2nc3ncccc3o2)c1)c1ccc(-c2cccc(Cl)c2Cl)o1,·,?,·,–,·
SMILES,AMA1 RON2 block,Vaccinia mCherry,Pf growth 96h,VACV Venus inh,Pf growth 48h
CCCSc1ncc(Cl)c(C(=O)Nc2c(C(=O)Nc3ccc(C)cc3)oc3ccccc23)n1,·,–,·,–,·
Nc1ccc(N2CCCCC2)c(S(=O)(=O)Nc2ccccc2Cl)c1,–,–,–,–,–
COc1ccc(C2CC(c3ccc(Br)cc3)=NN2C(=O)CSC2=NCCS2)cc1 (centres undefined),–,–,4.7µM,–,?
COC(=O)c1[nH]c2cccc(C)c2c1NC(=O)CN1CCN(C(=O)c2ccco2)CC1,–,·,12µM,–,?
COc1ccc(NC(=O)c2cc(-c3cc(C)cc(C)c3O)n[nH]2)cc1Cl,–,·,?,·,9.28µM
COc1ccc(CNC(=O)CN2C(=O)C(c3ccccc3)Oc3cccnc32)cc1 (centres undefined),–,–,?,–,–
